Source: PubChem BioAssay (NCI)
This is part of a sample that, as a whole, favours compounds with a hit. Of some 83,000 tested, about 20% had one in any assay.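 Percent growth is the endpoint: 0 to 100 indicates growth inhibition (40 means 60% inhibition), 0 means no net growth, and negative values indicate cell death.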 Unmarked numbers belong to inactive results. Active and inactive are the calls of the source. The calls were made as follows: active = growth percent below 10; inactive = the rest.

How the values were obtained:
Test in all cases: NCI-60 one-dose screen, 48 h (100 = growth as untreated, 0 = no growth, -100 = all killed)
Details in all cases: 10 µM unless noted
HCT-15 colon = tested on: HCT-15 colon
HT29 colon = tested on: HT29 colon
SNB-75 CNS = tested on: SNB-75 CNS
SNB-19 CNS = tested on: SNB-19 CNS
U251 CNS = tested on: U251 CNS
PC-3 prostate = tested on: PC-3 prostate
SK-MEL-5 melanoma = tested on: SK-MEL-5 melanoma
UACC-62 melanoma = tested on: UACC-62 melanoma
LOX IMVI melanoma = tested on: LOX IMVI melanoma
SK-MEL-28 melanoma = tested on: SK-MEL-28 melanoma
SK-MEL-2 melanoma = tested on: SK-MEL-2 melanoma
EKVX NSCLC = tested on: EKVX NSCLC
SN12C renal = tested on: SN12C renal
UO-31 renal = tested on: UO-31 renal
TK-10 renal = tested on: TK-10 renal
ACHN renal = tested on: ACHN renal
CAKI-1 renal = tested on: CAKI-1 renal
A498 renal = tested on: A498 renal
CCRF-CEM leukemia = tested on: CCRF-CEM leukemia
MOLT-4 leukemia = tested on: MOLT-4 leukemia

SMILES | growth (HCT-15 colon) | growth (HT29 colon) | growth (SNB-75 CNS) | growth (SNB-19 CNS) [%] | growth (U251 CNS) | growth (PC-3 prostate) [%] | growth (SK-MEL-5 melanoma) | growth (UACC-62 melanoma) | growth (LOX IMVI melanoma) | growth (SK-MEL-28 melanoma) | growth (SK-MEL-2 melanoma) | growth (EKVX NSCLC) [%] | growth (SN12C renal) | growth (UO-31 renal) | growth (TK-10 renal) | growth (ACHN renal) | growth (CAKI-1 renal) | growth (A498 renal) | growth (CCRF-CEM leukemia) | growth (MOLT-4 leukemia)
COc1cc(-c2cc(-c3ccc(N(C)C)cc3)nc(N3CCC(O)CC3)c2C#N)cc(OC)c1OC | -41.1% (active) | 2.08% (active) | -17.2% (active) | 30.2 | 12.9% | 12.7 | -99% (active) | -26.8% (active) | -0.767% (active) | -28.7% (active) | -54.2% (active) | 21.7 | 26.4% | -45.1% (active) | 14.9% | 15.1% | -22.6% (active) | 26.3% | 26.6% | 2.62% (active)
Cn1c(=O)c2c(nc(NC3=NS(=O)(=O)c4ccccc43)n2CC(=O)N2CCc3ccccc32)n(C)c1=O | 101% | 101% | 94.9% | 101 | 101% | 104 | 101% | 97.6% | 91.2% | 105% | 106% | 102 | 96.9% | 75.9% | 108% | 102% | 92.7% | 58.9% | 101% | 112%
Cc1ccc(C(C(N)=O)C(C(N)=O)c2ccccc2)cc1 (stereo not given) | 110% | 109% | 114% | 109 | 104% | 105 | 117% | 119% | 108% | 123% | 105% | 113 | 112% | 108% | 101% | 115% | 101% | 116% | 93.4% | 100%
C/C(=N\NC(=O)c1ccccc1O)c1cccc(/C(C)=N/NC(=O)c2ccccc2O)n1 | 42.4% | 41.2% | 74.9% | 20 | 20% | 48 | 38% | 52% | 35.8% | 52.2% | 95.2% | 30 | 55% | 38.6% | 41% | 39.7% | 14.5% | 71.9% | 21.8% | 24.5%
CCCCCC(=O)OCC(=O)O[C@@H]1C[C@]2(C(C)C)O[C@@]1(C)[C@@H]1CC[C@@H](C)[C@H]1[C@@H]2OC(=O)/C=C/c1ccccc1 | 68.8% | 56.1% | 89% | 87 | 65.9% | 55.5 | 95.7% | 62.1% | 68.6% | 101% | 94% | 73.8 | 19.7% | -80.3% (active) | 134% | -24.2% (active) | -4.76% (active) | -88.6% (active) | 59.7% | 72.1%
COc1ccc(/C=C2\COc3ccc(O)c(O)c3C2=O)cc1 | -19.4% (active) | 42.6% | 44.4% | 42 | 12.8% | 17.7 | -1.8% (active) | 4.68% (active) | -63.9% (active) | 57.4% | 57.4% | 48 | -39.1% (active) | -86.3% (active) | 7.43% (active) | -42% (active) | 2.2% (active) | 24.4% | 7.73% (active) | 3.83% (active)
CC(C)=NNc1ccccn1 | 27.9% | 27.4% | 79.2% | 62.3 | 39.6% | 47.1 | 69.7% | 56.6% | 29.7% | 57.1% | 83.2% | 18.8 | 45.4% | 29.5% | 39% | 27.9% | 29.1% | 78.1% | 26.8% | 25.4%
Cc1cc2c(O)c(-c3cc(Cl)ccc3Cl)c3sc(=O)oc3c2cc1C | 74.5% | 103% | 61.2% | 77.6 | 45.4% | 29.2 | 42.5% | 52.2% | 78.4% | 81% | 74% | 94.6 | 66.9% | 85.3% | 113% | 79.8% | 53.9% | 30.1% | 53.8% | 40.6%
CC(C)=CCC[C@](C)(O)[C@H]1CC[C@]2(C)[C@@H]1CC[C@@H]1[C@@]3(C)Cc4nccnc4C(C)(C)[C@@H]3CC[C@]12C | 70.4% | 42% | 91.6% | 94 | 78.2% | 44.6 | 65.8% | 66.9% | 83.7% | 95.6% | 82.7% | 70.6 | 72.3% | 79.9% | 94.9% | 85% | 70.2% | 91.4% | 68.4% | 66.7%
CC(=O)N(N=Nc1ccccc1)c1cccc2ccccc12 | 17.1% | 35.2% | 129% | 106 | 81.7% | 68.1 | 84.3% | 75.3% | 76.5% | 100% | 20.1% | 101 | 85.7% | 61.2% | 96.8% | 8.59% (active) | 31.8% | 115% | 79.8% | 76.8%
COc1ccc(C2c3sc4c(F)cccc4c3Oc3nc[nH]c(=O)c32)cc1 (stereo not given) | 74.9% | 107% | 88.2% | 79 | 89.7% | 65.8 | 75.4% | 60.1% | 82.9% | 92.6% | 97.8% | 71.2 | 77.8% | 47.6% | 110% | 72.7% | 76.6% | 95% | 85.3% | 84.2%
CNC(=O)c1cc(Oc2ccc3c(c2)sc2nc(-c4cc(OC)c(OC)c(OC)c4)cn23)ccn1 | 54.1% | 65.3% | 50.3% | 82.2 | 61.9% | 34.3 | -13.9% (active) | 44.5% | 58% | 63.5% | 54.3% | 50.2 | 53.1% | 30.3% | 50.3% | 51.9% | 43.6% | 53.7% | 39.4% | 18.3%
CN(C)CCCC1(c2ccc(F)cc2)OCc2cc(-c3cccc4[nH]ccc34)ccc21 (stereo not given) | 7.57% (active) | -31.3% (active) | 11.4% | 51.9 | -24.1% (active) | 28.6 | -84.1% (active) | 37.5% | -92.1% (active) | -86% (active) | 74.5% | 44.8 | 48.3% | -9.8% (active) | 58.5% | 9.24% (active) | 6.71% (active) | 72% | 16% | -8.64% (active)
CC(C)c1ccc(NC(=O)Nc2ccc(NC(=O)CCCC(=O)NOCc3ccccc3)cc2)cc1 | 99.8% | 79.4% | 80.2% | 91.3 | 85.6% | 93.3 | 83.8% | 89.2% | 82.2% | 94.4% | 87.7% | 105 | 92.8% | 85% | 103% | 87.4% | 87.9% | 96.4% | 75.1% | 71.1%
CCOC(=O)CNP(=O)(OC[C@@H](Cc1ccccc1)NC(=O)c1cc2ccccc2s1)Oc1ccccc1 (stereo not given in full) | 43.5% | 57.2% | 35.2% | 87.7 | 66.5% | 85.5 | 88.2% | 71.4% | 76.2% | 77% | 75.9% | 80.6 | 84.9% | 80.7% | 109% | 99.9% | 70.6% | 38.5% | 86.5% | 54.8%
